Results filed as inconclusive are left out. Calls of active or inactive are those of the source. Unless noted, the call rests on the fitted dose curve; in most records, active means well fitted curve in the direction sought with a large enough effect in the repeat runs; inconclusive means weak or mixed curves; inactive means no such curve, though single readings can be large; an effect the other way counts as inactive or inconclusive.
Tests used:
[1] = qHTS assay to identify small molecule agonists of the estrogen receptor alpha (ER-alpha) signaling pathway in the presence of an antagonist - cell viability counter screen (AID 1259386);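 further: cells exposed to compounds for 22 h at 37 °C before the viability read; nearly all actives have a fitted effect of over 30% in size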; further: potency means the concentration at half of the fitted maximal effect
How it was run: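 VM7Luc4E2 cells (endogenous full-length ER-alpha, 4×ERE-luciferase) were held 5 days in phenol red-free medium with 10% charcoal-stripped FBS, plated, then given 10.0nM ICI-182,780 and compounds at 15 concentrations for 22hr at 37C; viability read by CellTiter-Fluor fluorescence.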

[2] = target: Progesterone receptor (Homo sapiens) (UniProt P06401); assay: qHTS assay to identify small molecule agonists of the progesterone receptor (PR) signaling pathway (AID 1346784; calls by dose curve; further: nearly all actives have a fitted effect of over 30% in size)
How it was run: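 PR-UAS-bla HEK 293T cells (beta-lactamase reporter under UAS) in 2% charcoal-stripped FBS, dosed with 23 nL compound after 6 hr, incubated 16hr at 37C. LiveBLAzer B/G FRET substrate added, fluorescence read after 2 hours.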

[3] = qHTS assay to identify small molecule antagonists of the TGF-beta/Smad signaling pathway - cell viability counter screen (AID 1346824); further: nearly all actives have a fitted effect of over 50% in size
How it was run: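 Cytotoxicity counter-screen run in the same wells as the beta-lactamase Smad reporter read: CellTiter-Glo luminescence after 30 min at room temperature. HEK 293T SBE-bla cells had 5 hr compound exposure at 37 C with TGF-beta1 (0.25 ng/mL stock).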

[4] = qHTS assay to identify small molecule agonists of the TGF-beta/Smad signaling pathway - cell viability counter screen (AID 1346829); further: top concentration of the series differs between compounds; nearly all actives have a fitted effect of over 45% in size
How it was run: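 Same-well cytotoxicity: CellTiter-Glo added after the 2 hr room-temperature beta-lactamase substrate step, luminescence measured 30 min later; cells had 5 hr of compound at 37 C.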

[5] = qHTS assay to identify small molecule agonists of the TGF-beta/Smad signaling pathway (AID 1346859; active means well fitted activation curve with a large enough effect in the signal ratio in the repeat runs, not every such curve was filed as active; the % refers to the signal ratio; further: series mostly up to about 77 µM)
How it was run: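 SBE-bla HEK293T cells plated overnight, then compound exposure for 5 h at 37 C. Beta-lactamase reporter read with LiveBLAzer B/G FRET substrate after 2 h at room temperature, fluorescence at 405 nm excitation, 460/530 nm emission.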

[6] = Caspase-3/7 induction in HepG2 cells by small molecules, qHTS assay (AID 1346978); further: nearly all actives have a fitted effect of over 15% in size
How it was run: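 Caspase-3/7 induction was measured by Caspase-Glo 3/7 luminescence (30 min, room temperature) after a 17 hr compound exposure of wild-type HepG2 cells seeded at 2,000 per well and pre-incubated 5 hr.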

[7] = Caspase-3/7 induction in CHO-K1 cells by small molecules, qHTS cell viability counter screen (AID 1346979); further: nearly all actives have a fitted effect of over 35% in size; further: potency means the concentration at half of the fitted maximal effect
How it was run: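 Wild-type CHO-K1 cells (1,500/well) treated with compound after 5 h plating; after 16 h at 37C, viability read as CellTiter-Fluor fluorescence following 1 h reagent incubation, in the same wells as the caspase read.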

[8] = Caspase-3/7 induction in HepG2 cells by small molecules, qHTS cell viability counter screen (AID 1346981); further: series mostly up to about 92 µM; nearly all actives have a fitted effect of over 30% in size
How it was run: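 Wild-type HepG2 cells (2,000/well) were allowed to settle for 5 hr at 37 C, 5% CO2, then dosed with compounds in DMSO by pin transfer. After 16 hr at 37 C, CellTiter-Fluor was added and fluorescence read 1 hr later.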

[9] = target: Nuclear receptor subfamily 1 group I member 2 (Homo sapiens) (UniProt O75469); assay: Human pregnane X receptor (PXR) small molecule agonists, qHTS assay (AID 1346982); further: nearly all actives have a fitted effect of over 35% in size; further: potency means the concentration at half of the fitted maximal effect
How it was run: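 PXR-Luc HepG2 cells (CYP3A4 promoter-driven luciferase) were seeded in medium with 5% charcoal-stripped FBS, left 5 hr at 37 C, then exposed to compounds in DMSO for 24 hr. Luminescence was read after ONE-Glo addition.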

[10] = target: Progesterone receptor (Homo sapiens) (UniProt P06401); assay: qHTS assay to identify small molecule antagonists of the progesterone receptor (PR) signaling pathway (AID 1346795; active means well fitted inhibition curve with a large enough effect in the signal ratio in the repeat runs, not every such curve was filed as active; the % refers to the signal ratio; further: potency means the concentration at half of the fitted maximal effect)
How it was run: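 PR-UAS-bla HEK293T cells with beta-lactamase reporter under UAS control, in 2% charcoal-stripped FBS, treated with compounds plus 1 nM promegestone (R5020, final) for 16 hr at 37C. Read-out: FRET beta-lactamase substrate fluorescence after 2 hr at room temperature.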

[11] = target: Thyrotropin-releasing hormone receptor (Homo sapiens) (UniProt P34981); assay: qHTS assay to identify small molecule antagonists of the thyrotropin-releasing hormone receptor (TRHR) signaling pathway (AID 1346877; active means well fitted inhibition curve with a large enough effect in the repeat runs, not every such curve was filed as active; further: series mostly up to about 51 µM)
How it was run: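 TRHR-expressing HEK293 cells were seeded, cultured 18 h at 37 °C, then loaded with calcium dye for 2 h. Compounds were pre-incubated 5 min at room temperature before 1 nM TRH (final) was added, and kinetic fluorescence was recorded for 3 min.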

[12] = target: Thyrotropin-releasing hormone receptor (Homo sapiens) (UniProt P34981); assay: qHTS assay to identify small molecule agonists of the thyrotropin-releasing hormone receptor (TRHR) signaling pathway (AID 1346891; calls by dose curve; further: series mostly up to about 58 µM)
How it was run: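 HEK293 cells expressing TRHR plated 18 h at 37 C/5% CO2, calcium dye-loaded 2 h at 37 C, then compound added (agonist mode); kinetic calcium fluorescence read 3 min at 1 s intervals; 15 concentrations in triplicate.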

[13] = Caspase-3/7 induction in CHO-K1 cells by small molecules, qHTS assay (AID 1346980); further: nearly all actives have a fitted effect of over 15% in size
How it was run: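 Luminescent Caspase-Glo 3/7 read (30min, room temperature) quantified apoptosis induction. Cells were wild-type CHO-K1, treated with compound for 17hr at 37 C and 5% CO2.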

[14] = target: Nuclear receptor subfamily 1 group I member 2 (Homo sapiens) (UniProt O75469); assay: Human pregnane X receptor (PXR) activation by small molecules, qHTS assay (AID 1346985); further: nearly all actives have a fitted effect of over 40% in size; further: potency means the concentration at half of the fitted maximal effect
How it was run: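 DPX-2 cells (HepG2 co-transfected with a PXR response element and a CYP3A4-promoter luciferase construct) were seeded at 2,000 per well, rested 5 hr at 37C, then exposed to DMSO-dissolved compounds for 24 hr. Activation was read as luciferase luminescence.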

[15] = target: Cytochrome P450 2D6 (Homo sapiens) (UniProt P10635); assay: Cytochrome P450 Family 2 Subfamily D Member 6 (CYP2D6) small molecule antagonists: luciferase reporter qHTS assay (AID 1671196); further: nearly all actives have a fitted effect of over 50% in size; further: potency means the concentration at half of the fitted maximal effect
How it was run: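 CYP2D6 enzyme–substrate mix was held with compound for 10 min at room temperature, then NADPH regeneration solution was added and the reaction ran 1 h at room temperature. Luciferin product was detected by luminescence after 20 min with detection reagent.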

[16] = Human pregnane X receptor (PXR) small molecule agonists, qHTS cell viability counter screen (AID 1346977); further: nearly all actives have a fitted effect of over 50% in size
How it was run: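 PXR-Luc HepG2 cells (2,000/well, 5% charcoal-stripped FBS) preincubated 5 hr, then exposed to compounds 24 hr at 37 C. Viability read in the same wells by CellTiter-Fluor fluorescence, reagent added at 23 hr, 1 hr incubation.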

[17] = target: Nuclear receptor subfamily 1 group I member 2 (Rattus norvegicus) (UniProt Q9R1A7); assay: Rat pregnane X receptor (rPXR) activation by small molecules, qHTS assay (AID 1346983); settings: rPXR luciferase reporter cells, One-Glo luminescence, 24 h; max activation: active compounds read high; further: nearly all actives have a fitted effect of over 20% in size
How it was run: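 Luminescent readout (One-Glo luciferase, 30 min room temperature) followed 24 hr compound treatment at 37 C of rPXR cells plated 2,000 per well and preincubated 5hr; qHTS format with compounds delivered in DMSO.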

[18] = qHTS assay to identify small molecule agonists of the progesterone receptor (PR) signaling pathway - cell viability counter screen (AID 1346799; calls by dose curve; further: nearly all actives have a fitted effect of over 45% in size)
How it was run: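 Counter screen in the PR-UAS-bla HEK293T wells (2% charcoal-stripped FBS, 16 h compound exposure at 37 C) after the bla read. CellTiter-Glo added, 30 min at room temperature, luminescence read as cell viability.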

[19] = qHTS assay to identify small molecule antagonists of the progesterone receptor (PR) signaling pathway - cell viability counter screen (AID 1346798); further: series mostly up to about 92 µM; nearly all actives have a fitted effect of over 50% in size
How it was run: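 PR-UAS-bla HEK293T cells, 3,000/well in 2% charcoal-stripped FBS medium, dosed with compounds plus R5020 agonist and incubated 16 h at 37C. Viability then measured in the same wells by CellTiter-Glo luminescence after 30 min at RT.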
On the % scale 0 is the no-effect control and ±100 the full control effect.

Chain of Nuclear receptor subfamily 1 group I member 2 (Rattus norvegicus) (Q9R1A7 whole entry, looked up): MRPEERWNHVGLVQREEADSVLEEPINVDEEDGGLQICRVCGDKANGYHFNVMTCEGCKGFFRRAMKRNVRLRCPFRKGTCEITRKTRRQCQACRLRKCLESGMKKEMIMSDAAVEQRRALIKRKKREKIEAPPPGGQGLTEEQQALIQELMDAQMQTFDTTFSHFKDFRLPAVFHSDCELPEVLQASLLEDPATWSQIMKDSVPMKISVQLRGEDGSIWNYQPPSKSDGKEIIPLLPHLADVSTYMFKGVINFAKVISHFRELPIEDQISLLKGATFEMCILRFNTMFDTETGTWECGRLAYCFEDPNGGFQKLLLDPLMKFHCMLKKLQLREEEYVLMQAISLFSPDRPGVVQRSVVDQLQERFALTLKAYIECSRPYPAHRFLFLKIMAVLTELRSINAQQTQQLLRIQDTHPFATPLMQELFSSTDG
Chain of Progesterone receptor (Homo sapiens) (P06401 whole entry, looked up): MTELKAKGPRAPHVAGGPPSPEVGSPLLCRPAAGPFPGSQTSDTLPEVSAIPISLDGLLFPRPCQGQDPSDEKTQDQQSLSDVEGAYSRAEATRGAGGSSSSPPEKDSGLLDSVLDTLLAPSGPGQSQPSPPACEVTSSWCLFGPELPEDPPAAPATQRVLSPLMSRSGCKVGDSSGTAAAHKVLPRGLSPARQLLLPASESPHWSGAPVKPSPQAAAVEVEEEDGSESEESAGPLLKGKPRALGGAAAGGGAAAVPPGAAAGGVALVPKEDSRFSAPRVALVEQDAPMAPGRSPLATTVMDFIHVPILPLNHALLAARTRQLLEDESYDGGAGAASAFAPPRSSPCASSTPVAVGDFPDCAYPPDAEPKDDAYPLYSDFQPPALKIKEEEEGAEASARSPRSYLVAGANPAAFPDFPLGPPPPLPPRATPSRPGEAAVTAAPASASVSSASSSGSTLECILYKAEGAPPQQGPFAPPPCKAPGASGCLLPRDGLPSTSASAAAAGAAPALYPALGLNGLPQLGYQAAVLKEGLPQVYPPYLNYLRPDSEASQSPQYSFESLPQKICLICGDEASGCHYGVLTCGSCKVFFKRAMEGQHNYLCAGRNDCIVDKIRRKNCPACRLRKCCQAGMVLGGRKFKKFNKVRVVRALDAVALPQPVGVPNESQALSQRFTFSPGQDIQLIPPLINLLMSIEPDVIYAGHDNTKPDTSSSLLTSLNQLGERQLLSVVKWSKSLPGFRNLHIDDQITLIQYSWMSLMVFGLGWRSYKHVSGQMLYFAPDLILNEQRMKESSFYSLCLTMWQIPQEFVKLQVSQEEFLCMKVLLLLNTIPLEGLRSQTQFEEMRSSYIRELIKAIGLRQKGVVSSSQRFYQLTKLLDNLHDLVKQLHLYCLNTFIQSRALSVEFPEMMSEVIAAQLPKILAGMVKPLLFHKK
Chain of Cytochrome P450 2D6 (Homo sapiens) (P10635 whole entry, looked up): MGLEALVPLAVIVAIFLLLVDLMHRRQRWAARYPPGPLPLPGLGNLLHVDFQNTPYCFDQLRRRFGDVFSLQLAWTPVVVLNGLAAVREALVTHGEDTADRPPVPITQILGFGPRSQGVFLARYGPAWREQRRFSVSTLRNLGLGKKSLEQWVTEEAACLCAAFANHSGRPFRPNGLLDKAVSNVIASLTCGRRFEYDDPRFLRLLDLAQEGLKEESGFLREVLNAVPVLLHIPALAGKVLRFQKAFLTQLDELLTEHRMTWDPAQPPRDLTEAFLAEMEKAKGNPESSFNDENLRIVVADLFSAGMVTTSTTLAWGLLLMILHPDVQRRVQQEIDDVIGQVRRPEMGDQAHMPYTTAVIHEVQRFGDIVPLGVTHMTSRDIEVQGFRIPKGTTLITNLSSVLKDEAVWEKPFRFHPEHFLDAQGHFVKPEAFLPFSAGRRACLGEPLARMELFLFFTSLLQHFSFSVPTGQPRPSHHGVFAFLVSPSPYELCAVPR
Chain of Thyrotropin-releasing hormone receptor (Homo sapiens) (P34981 whole entry, looked up): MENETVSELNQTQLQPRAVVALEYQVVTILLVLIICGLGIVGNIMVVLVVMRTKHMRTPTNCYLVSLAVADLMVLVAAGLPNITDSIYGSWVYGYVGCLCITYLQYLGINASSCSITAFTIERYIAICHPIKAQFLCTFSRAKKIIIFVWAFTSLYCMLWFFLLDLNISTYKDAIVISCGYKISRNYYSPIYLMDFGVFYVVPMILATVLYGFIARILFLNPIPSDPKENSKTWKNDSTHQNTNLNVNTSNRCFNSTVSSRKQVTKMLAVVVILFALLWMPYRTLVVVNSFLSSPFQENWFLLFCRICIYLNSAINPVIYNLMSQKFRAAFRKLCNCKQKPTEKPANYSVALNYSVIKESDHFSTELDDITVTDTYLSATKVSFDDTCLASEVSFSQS
Chain of Nuclear receptor subfamily 1 group I member 2 (Homo sapiens) (O75469 whole entry, looked up): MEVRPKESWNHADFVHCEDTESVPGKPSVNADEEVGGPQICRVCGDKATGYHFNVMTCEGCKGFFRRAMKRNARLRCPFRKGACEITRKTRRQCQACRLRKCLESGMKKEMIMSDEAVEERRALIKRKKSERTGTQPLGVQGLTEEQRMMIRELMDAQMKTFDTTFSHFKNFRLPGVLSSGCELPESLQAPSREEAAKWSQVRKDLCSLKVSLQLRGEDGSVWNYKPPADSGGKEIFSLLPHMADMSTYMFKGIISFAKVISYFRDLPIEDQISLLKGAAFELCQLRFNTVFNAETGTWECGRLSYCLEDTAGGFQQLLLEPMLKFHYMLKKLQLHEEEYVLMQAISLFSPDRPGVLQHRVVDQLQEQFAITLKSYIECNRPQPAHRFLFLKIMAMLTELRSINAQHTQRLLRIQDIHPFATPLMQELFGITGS

CNCC[C@@H](Oc1ccccc1C)c1ccccc1
inactive: Potency [1] | outcome [2] | Potency [3] | Potency [4] | outcome [5] | outcome [6] | Potency [7] | Potency [8] | Potency [9]

O=S1(=O)c2cccc3cccc(c23)N1CCCN1CCN(c2ccc(F)cc2)CC1
inactive: Potency [1] | Potency [3] | Potency [4] | outcome [5] | outcome [11] | Potency [12] | outcome [6] | Potency [7] | Potency [13] | Potency [8]
active: Potency [10] 18.8 µM | Potency [9] 4.73 µM | Potency [14] 15.8 µM | Potency [15] 1.55 µM

Cl/C(=C\n1cncn1)c1ccc(Cl)cc1Cl
active: Potency [15] 15.5 µM
inactive: Potency [1] | outcome [2] | Potency [3] | Potency [4] | outcome [5] | Potency [12] | Potency [16] | outcome [6] | Potency [7] | Potency [8] | max activation [17] -0.206% | Potency [14]

O=C(O)COC(=O)Cc1ccccc1Nc1c(Cl)cccc1Cl
inactive: Potency [1] | outcome [2] | Potency [18] | Potency [3] | Potency [4] | Potency [16] | outcome [6] | Potency [13] | Potency [8] | Potency [9] | max activation [17] -0.166% | Potency [14] | Potency [15]

C=CCCCCCC
inactive: Potency [1] | Potency [10] | Potency [18] | Potency [3] | Potency [4] | outcome [5] | Potency [12] | Potency [16] | outcome [6] | Potency [7] | Potency [13] | Potency [8] | Potency [9] | Potency [15]

CC1CCc2cc(F)cc3c(=O)c(C(=O)O)cn1c23 (stereo unspecified)
inactive: Potency [1] | Potency [10] | Potency [18] | Potency [3] | Potency [16] | outcome [6] | Potency [7] | Potency [13] | Potency [8] | Potency [15]

CC(=O)CC(=O)c1ccccc1
inactive: Potency [1] | outcome [2] | Potency [3] | Potency [4] | outcome [5] | outcome [11] | Potency [12] | outcome [6] | Potency [7] | Potency [13] | Potency [8]

CC(C)(C)c1ccc(OCC2CO2)cc1 (stereo unspecified)
active: Potency [7] 55.6 µM | Potency [9] 35.1 µM
inactive: Potency [1] | Potency [10] | Potency [19] | Potency [18] | Potency [3] | Potency [4] | outcome [11] | Potency [12] | outcome [6] | Potency [13]

Oc1ccc(Sc2ccc(O)cc2)cc1
inactive: Potency [1] | Potency [3] | Potency [4] | outcome [5] | outcome [11] | Potency [12] | Potency [16] | outcome [6] | Potency [13] | Potency [8]
active: Potency [10] 18.1 µM | Potency [9] 51 µM | Potency [15] 33.3 µM

CC(=O)SCc1ccco1
inactive: Potency [1] | Potency [10] | Potency [19] | Potency [18] | Potency [3] | Potency [4] | Potency [12] | Potency [16] | outcome [6] | Potency [7] | Potency [8] | Potency [9] | Potency [15]

CCCC[C@H]1CN(CC2CCOCC2)C(=O)OC12CCN(C1(C)CCN(C(=O)c3c(C)ncnc3C)CC1)CC2
inactive: Potency [1] | Potency [10] | Potency [19] | Potency [3] | Potency [4] | outcome [11] | Potency [12] | Potency [16] | outcome [6] | Potency [7] | Potency [13] | Potency [9] | Potency [15]

O=S(=O)(O)c1ccc(O)c2ncccc12
inactive: Potency [1] | outcome [2] | Potency [3] | Potency [4] | outcome [5] | Potency [16] | outcome [6] | Potency [13] | Potency [9]

Cc1nc2ccccc2n1Cc1ccc(Cl)cc1
active: Potency [1] 13.3 µM | Potency [10] 13.3 µM | Potency [7] 7.5 µM | Potency [15] 15.5 µM
inactive: Potency [3] | Potency [4] | outcome [6] | Potency [13] | Potency [8] | max activation [17] -21.8% | Potency [14]

O=C(c1ccc(O)cc1)c1ccc(O)cc1
active: Potency [10] 48.6 µM | Potency [9] 54.5 µM
inactive: Potency [1] | Potency [3] | Potency [4] | outcome [5] | outcome [11] | Potency [12] | Potency [16] | outcome [6] | Potency [7] | Potency [13] | Potency [8]

CCCCOC(=O)/C=C\C(=O)OCCCC
inactive: Potency [1] | Potency [10] | Potency [19] | Potency [3] | Potency [4] | outcome [5] | outcome [11] | Potency [12] | Potency [16] | outcome [6] | Potency [7] | Potency [13] | Potency [8] | Potency [9] | Potency [15]

N#Cc1c(F)cccc1F
inactive: Potency [1] | outcome [2] | Potency [3] | Potency [4] | outcome [5] | outcome [11] | Potency [12] | outcome [6] | Potency [7] | Potency [13] | Potency [8] | Potency [15]

CC(C)CCCC(C)CCO (stereo unspecified)
inactive: Potency [1] | Potency [10] | Potency [19] | Potency [18] | Potency [3] | Potency [4] | outcome [5] | outcome [11] | Potency [12] | Potency [16] | outcome [6] | Potency [7] | Potency [13] | Potency [8] | Potency [9] | Potency [15]

O=C(CC(=O)c1ccccc1)c1ccccc1
inactive: Potency [1] | Potency [19] | Potency [18] | Potency [3] | Potency [4] | outcome [5] | outcome [6] | Potency [13] | Potency [8]
active: Potency [10] 65.7 µM | Potency [9] 65.7 µM

Cn1c(N)nc2nc[nH]c2c1=O
inactive: Potency [1] | outcome [2] | Potency [3] | Potency [4] | outcome [5] | outcome [11] | Potency [12] | Potency [16] | outcome [6] | Potency [7] | Potency [13] | Potency [8] | Potency [9]

CC(C)CC=O
inactive: Potency [1] | Potency [10] | Potency [19] | Potency [18] | Potency [3] | Potency [4] | outcome [5] | outcome [11] | Potency [12] | Potency [16] | outcome [6] | Potency [7] | Potency [13] | Potency [8] | Potency [9] | Potency [15]

Source: PubChem BioAssay (Tox21)
